What all share (format): functional
The subject of test [1] is Plasmodium falciparum. The experiment in a line: GSK_TCMDC: Inhibition of Plasmodium falciparum 3D7 in whole red blood cells, using parasite LDH activity as an index of growth. Test compounds present at 2uM.
Test [2] relates to Plasmodium falciparum. In words: GSK_TCMDC: Inhibition of Plasmodium falciparum Dd2 in whole red blood cells, using parasite LDH activity as an index of growth. Test compounds present at 2uM.
In test [3] the test system is HepG2. In words: GSK_TCMDC: Percent inhibition of human HepG2 cell line. Test compounds present at 10uM.

27 molecules from ChEMBL document CHEMBL1157539, “Thousands of chemical starting points for antimalarial lead identification” (Nature, 2010) can be followed below.

“And” between values parts separate entries of the source, which are not always exact repeats. Identical values can stand only once.

Take `CN1CCC(NCc2ccc(-c3ccc(C(F)(F)F)cc3)cc2)CC1`: the results for the Inhibition in test [1], in test [2] and in test [3] were 99%, 71% and 54%, respectively.
As to `COc1cccc(C(=O)NCc2cccs2)c1Oc1ccccc1`, the results for the Inhibition in test [1], in test [2] and in test [3] were 98%, 4% and 0%, respectively.
In the case of `Cc1ccc(C(=O)c2oc3ccc4c(C)cc(=O)oc4c3c2C)cc1`, the figures for the Inhibition in test [1], in test [2] and in test [3] were 86%, 48% and 0%, respectively.
On to `Cc1cccc(CN2CCC(Oc3ccc(NC(=O)c4cccs4)cc3Cl)CC2)n1.O=C(O)C(F)(F)F`, for which the values for the Inhibition in test [1], in test [2] and in test [3] were 86%, 88% and 27%, respectively.
As to `O=C(/C=C/c1ccc(Cl)c(Cl)c1)NCCCCCN1CCC(NC(=O)Nc2ccc(Br)cc2)CC1`, the Inhibition in test [1] is on record as 100%; in test [2], 7%; in test [3], 36%.
In the same order, the values of `O=C(Nc1ccc2[nH]c(-c3ccc4nc(NC(=O)C5CCCCC5)sc4c3)nc2c1)C1CCCCC1` are 100%, 68% and 84%.
On to `Cc1ccc(C(=O)Nc2ccc(F)cc2)cc1-c1nc(NC2CC(C)(C)NC(C)(C)C2)nc2c1ccc(=O)n2-c1c(F)cccc1F`, for which the Inhibition in test [1] was found to be 89%; in test [2] it was 96%; in test [3], 16%.
As to `CC1(C)N=C(N)N=C(N)N1OCCCCON1C(N)=NC(N)=NC1(C)C`, the Inhibition was found to be 97% in test [1], 95% in test [2] and 54% in test [3].
As to `COc1ccc(-c2cncc3ccc(C(=O)NCc4ccncc4)nc23)cc1`, the Inhibition in test [1] was 100%; in test [2], 98%; in test [3], 25%.
For `COCCn1c(SC(C)C(=O)Nc2cc(C(F)(F)F)ccc2Cl)nc2ccccc2c1=O` (stereo unspecified), the Inhibition in test [1] turned out to be 97%; in test [2], 95%; in test [3] it was 8%.
Turning to `Br.CCCCCCCN(CCCCCCC)CCNc1cc(C)nc2ccccc12`, the Inhibition in test [1] is 89%; in test [2], 31%; in test [3], 39%.
Regarding `Cc1cc(=O)c(-c2ccc(Oc3cccc(C(F)(F)F)c3)cc2)c(C)[nH]1`, the Inhibition in test [1] was 97% and 96%; in test [2], 97% and 95%; in test [3] it was 8% and 14%.
With `COc1ccc(CNC(=O)c2cnc3c(O)cccc3c2Nc2cccc(NC(=O)c3ccc(-c4ccccc4)cc3)c2)cc1.O=C(O)C(F)(F)F`, the Inhibition in test [1] stood at 90%; in test [2] it was 83%; in test [3], 42%.
Turning to `CN(C)CCN(C)Cc1ccc(-c2ccc3c(Nc4ccc(Oc5ccccc5)cc4)ccnc3c2)o1`, the Inhibition was 100% in test [1], 100% in test [2] and 5% in test [3].
As for `Cc1cc(NC(=O)[C@H](CC2CCCCC2)Nc2ccc(C#N)c3ccccc23)ccc1F.O=C(O)C(F)(F)F`, the Inhibition in test [1] is listed as 100%; in test [2], 99%; in test [3], 21%.
Turning to `CN1CCc2cc(CN3CC4(C)CC3CC(C)(C)C4)c(O)cc2C(c2ccccc2)C1.Cl` (stereo unspecified), the Inhibition in test [1] was determined as 98%; in test [2], 88%; in test [3], 0%.
As to `CC(C)NC(=N)NN=Cc1ccc(Cl)c(Cl)c1`, the Inhibition in test [1] is listed as 100%; in test [2], 12%; in test [3], 0%.
Regarding `COc1ccc(-c2cc3nc4c(c(NCCCn5ccnc5)n3n2)CCCC4)cc1`, the values for the Inhibition in test [1], in test [2] and in test [3] were 95%, 74% and 5%, respectively.
The corresponding values for `Cc1cc(N)c2cc(NC(=O)/C=C/c3ccccc3Cl)ccc2n1` are 100%, 98% and 81%.
On to `Cc1cc(OCc2ccccc2)c(OCc2ccccc2)cc1C(O)CN(C)Cc1ccccc1.Cl` (stereo unspecified), for which the Inhibition in test [1] turned out to be 96%; in test [2], 87%; in test [3] it was 14%.
The corresponding values for `COc1cc(NCCCCNc2ccc(Cl)c(Cl)c2)nc2ccccc12` are 100%, 68% and 22%.
In the case of `Cc1c(Cc2ccc(F)cc2)c(Cl)nc2nc(N)nc(N)c12`, the Inhibition is 92% in test [1], 1% in test [2] and 66% in test [3].
With `Cc1ccccc1C1CCN(C2CCC(NC(=O)/C=C/c3cccc(Cl)c3Cl)CC2)CC1` (stereo unspecified), the Inhibition in test [1] is given as 94%; in test [2] it was 23%; in test [3] it was 74%.
The corresponding values for `Cc1cc(C=C2SC(=Nc3ccccc3)N(C3CCCC3)C2=O)c(C)n1-c1ccc(Cl)cc1` are 100%, 70% and 0%.
Take `O=C(C=Cc1ccc(Cl)c(Cl)c1)NCCCCCN1CCC(CCCNC(=O)/C=C/c2ccccc2)CC1`: the values for the Inhibition in test [1], in test [2] and in test [3] were 96%, 33% and 50%, respectively.
In the case of `COc1ccc(NC(=O)c2ccc(C=Cc3ccc(C(F)(F)F)cc3)cc2)cc1N1CCN(C)CC1`, the Inhibition in test [1] was found to be 99%; in test [2], 47%; in test [3] it was 46%.
The corresponding values for `Cc1ccc(C(=O)Nc2ccc(OC3CCN(CCC(C)C)C3)c(Cl)c2)cc1.O=C(O)C(F)(F)F` (stereo unspecified) are 83%, 38% and 63%.

Broadly, the Inhibition is the share of the control response that was lost under treatment. Read a low Inhibition as a response near the control.
